M18AAP inhibitor = PfM18AAP enzyme inhibition; inhibition, % at 7.35 µM; 1.2% of 290,000 active; recombinant PfM18AAP, H-Glu-NHMec fluorogenic cleavage; AID 1822;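 active = inhibition above the campaign mean inhibition over all tested compounds plus 3 SD, cut at about 28% in these data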;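 note: 0% = plate median of test compound wells and 100% = 2 mM ZnCl2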
HIF act = HIF pathway transcriptional activation. U2OS HRE-luciferase reporter, luminescence; normalized: DMSO 0%, desferrioxamine 100%. activation, % at 7.5 µM (by protocol). 0.32% of 300,000 active;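 active = mean activation of at least 10% of the iron chelator positive control signal, with at least half of replicates also reaching 10%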
Mot1-301 SUMO = SUMOylation pathway inhibition by Mot1-301 growth rescue; S. cerevisiae Mot1-301 growth rescue, ATP luminescence, 38.5C; percent above DMSO median, 100 means doubled; growth rescue, % at 18.8 µM; 1% of 320,000 active;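 active = every valid replicate shows activation above 250% relative to neutral control wells; inactive = the rest, any valid replicate at or below 250%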;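 note: OY570 slx delta 5 strain wells were the positive control but not used for scaling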
ALR inh = inhibitors of human sulfhydryl oxidase ALR. purified ALR, DTT oxidation, H2O2 HRP-luminol luminescence. inhibition, % (no concentration beside the values). P55789. 3.8% of 290,000 active;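 active = mean replicate inhibition above about 79%, with every replicate also reaching it, limit read from the data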
Target sequence (P55789 whole entry, looked up): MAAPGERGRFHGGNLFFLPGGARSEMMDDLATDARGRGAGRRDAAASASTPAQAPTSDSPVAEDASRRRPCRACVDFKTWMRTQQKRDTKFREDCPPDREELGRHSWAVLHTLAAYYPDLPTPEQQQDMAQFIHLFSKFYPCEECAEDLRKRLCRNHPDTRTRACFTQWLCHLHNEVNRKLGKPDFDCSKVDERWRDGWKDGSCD
Numbers without * were called inactive; / = not tested or not shown. Hits are enriched below; roughly 5.3% of the tested compounds scored in any of these assays.

SMILES | M18AAP inhibitor | HIF act | Mot1-301 SUMO | ALR inh
COc1cc(/C=N/NC(=O)c2ccccc2O)ccc1OC(=O)CC1SC(=O)NC1=O (centres undefined) | 16 | 0 | -22 | 88*
COc1cc(/C=C(\C#N)C(=O)c2c(C)[nH]c3ccccc23)cc(OC)c1OC | 3 | 0 | -13 | 96*
COc1cccc(/C=C2/SC(=O)N(C)C2=O)c1OCc1ccc(C(=O)O)cc1 | 29* | 0 | -9 | 1
Cc1ccc(Oc2cc(NN3CCCCC3)c([N+](=O)[O-])cc2[N+](=O)[O-])c(Cl)c1 | -12 | 0 | 15 | -4
CCc1nc(SCc2ccc(F)cc2)[nH]c(=O)c1C#N | 0 | / | -14 | 98*
COc1ccc(-c2nc3n(c2C)Cc2ccccc2-3)cc1 | -20 | 5 | 39 | 99*
O=S(=O)(NCC1CCN(c2ccc(S(=O)(=O)N3CCOCC3)cc2)CC1)c1ccc(F)cc1 | -4 | 0 | -3 | /
N#Cc1c2n(c(=S)n(-c3ccc(F)cc3)c1=O)CCCCC2 | -10 | 0 | -8 | -6
Cc1ccc(C)c(N2CCN(Cc3nnnn3C3CCCCC3)CC2)c1 | -5 | 0 | 19 | -2
COc1ccc(-c2csc(Nc3ccc(S(=O)(=O)Nc4cc(C)on4)cc3)n2)cc1 | 14 | -1 | 7 | 98*
Clc1ccc(N/N=C/c2ccncc2)cc1Cl | -6 | -1 | 128 | 98*
O=c1c2cc([N+](=O)[O-])ccc2nc(CN2CCN(c3ccccn3)CC2)n1-c1ccccc1F | 0 | 0 | 177 | 1
Cc1oc(-c2ccccc2Cl)nc1CS(=O)(=O)CC(=O)NCCN1CCOCC1 | -3 | 0 | -14 | 93*
CCCC(=O)Nc1ccc2nc(SCC(=O)Nc3nccs3)sc2c1 | -2 | -1 | 158 | 99*
O=C(O)CCC1c2cc3c4cc2OC2Oc5cc6c(cc51)C(CCC(=O)O)c1cc5c7cc1OC(O6)c1cc6cc(c1)Oc1cc(cc(C(=O)O)c1)Oc1cc8cc(c1)C(Oc1cc(c(cc1C5CCC(=O)O)C3CCC(=O)O)OC(O4)c1cc(cc(c1)Oc1cc(cc(C(=O)O)c1)O8)Oc1cc(cc(C(=O)O)c1)Oc1cc(cc2c1)Oc1cc(cc(C(=O)O)c1)O6)O7 (centres undefined) | / | 0 | 108 | 98*
CC(C(=O)O)N1C(=O)/C(=C/C=C/c2ccco2)SC1=S (centres undefined) | 18 | 0 | 6 | 97*
Cc1[nH]nc2c1-c1nc3ccccc3nc1C(C)(C)C2 | -13 | 0 | 17 | 99*
O=C(COC(=O)c1ccc[nH]c1=O)NC1CC1 | / | / | 4 | -5
Cc1ccc(NC(=O)CCC(=O)N/N=C/c2ccc(O)cc2O)cc1 | 11 | 135* | 120 | 19
CC(=O)Nc1ccc(SCCN2CC[C@@H](C(C)(C)C)CCC2=O)cc1 | / | / | -13 | 99*
Cc1cc(C)c(C(=O)C(C)OC(=O)c2ccc(Cl)nc2)cc1C (centres undefined) | 4 | 0 | -4 | 2
Cc1ccsc1/C=C1\SC(N2CC(C)OC(C)C2)=NC1=O (centres undefined) | -2 | 0 | 217 | 100*
CCOC(=O)N1CCC(NC(=O)CS(=O)Cc2nc(-c3ccccc3C)oc2C)CC1 (centres undefined) | -20 | 4 | 4 | 99*
CC(C)CCOc1ccc(CO[C@@H]2[C@H]3OC(C)(C)O[C@H]3O[C@@H]2C(O)CO)cc1 (some centres undefined) | -11 | -1 | -14 | 87*
NC(=O)c1ccc(NC(=O)COC(=O)CCN2C(=O)c3ccccc3C2=O)cc1 | / | / | 13 | 1
SMILES | M18AAP inhibitor | HIF act | Mot1-301 SUMO | ALR inh
COc1ccc(C(=O)Nn2cnnc2)cc1 | 26 | -1 | 4 | -7
CN1CCN(Cc2c(O)ccc3occ(C(=O)c4ccccc4)c23)CC1 | 0 | 0 | 5 | 9
CSc1cccc(NC(=O)CNC(=O)c2ccc3c(c2)OCO3)c1 | / | 0 | -7 | -11
COCCSc1ccccc1C(=O)Nc1ccc(Cl)cc1 | 4 | 0 | 14 | 4
COc1ccc(NC2CCCN(C(=O)CCc3cn[nH]c3)C2)cc1 (centres undefined) | 1 | 0 | -1 | 99*
C[C@]1(CO)CCC[C@@]2(C)C1CC[C@@H](CO)[C@@H]2CCc1ccoc1 (some centres undefined) | -2 | 0 | 29 | /
CCCCNC(=O)NNC(=O)c1ccoc1C | 26 | / | 12 | -2
O=C(CSC1=NCCS1)N1CCN(c2ccc(Cl)cc2)CC1 | -1 | -1 | -7 | 73
C[C@H](NC(=O)[C@H](Cc1ccccc1)n1c(=O)[nH]c2ccccc2c1=O)C(=O)N1CCC(C(=O)O)CC1 | -2 | 0 | 2 | -7
CC12CCC(=O)N1C(C(=O)Nc1ccccc1N1CCCCC1)CS2 (centres undefined) | / | / | 0 | 11
COc1ccc(NC(=O)C2CCCN(S(=O)(=O)c3ccc4c(c3)CCCN4C(C)=O)C2)cc1Cl (centres undefined) | -5 | 0 | -10 | -4
CCOc1ccc(Br)cc1S(=O)(=O)NC1CCCC1 | / | / | 1 | -5
CCOC(=O)COc1c(Br)cc(/C=C2\SC(=O)N(CC(=O)N3CCCC3)C2=O)cc1OC | 2 | -1 | -28 | /
COc1cc(OC)cc(-c2cn[nH]c2N)c1 | -5 | 1 | 14 | 99*
O=C(COC(=O)/C=C/c1ccc2c(c1)OCO2)NCc1ccccc1 | / | / | -2 | -3
